# Compounds without any hit were thinned out: in the full panel of roughly 83,000, 20% have a hit.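 The endpoint reported here, percent growth, reads 100 for growth as untreated, 0 for no net growth and -100 for all cells dead.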 The source made the active and inactive calls. How the source made its calls: active means growth percent below 10; inactive means the rest.
# System: OVCAR-3 ovarian
# Experiment: NCI-60 one-dose screen, 48 h (100 = growth as untreated, 0 = no growth, -100 = all killed)
# Conditions: 10 µM unless noted
row,Structure (SMILES),growth
1,Nc1ncccc1O,131% (inactive)
2,CC1(C)CC[C@]2(CO)CC[C@]3(C)[C@](O)([C@H](O)C[C@@H]4[C@@]5(C)CCCNC(C)(C)[C@@H]5CC[C@]43C)[C@@H]2C1,101% (inactive)
3,CN(C)CCC(=O)C1CC1,105% (inactive)
4,CCCc1cc(=O)oc2c(C(=O)CC(C)C)c(O)c(CC=C(C)C)c(O)c12,13.6% (inactive)
5,CSc1ccc2c3c(n(CCCn4ccnc4)c(=O)c2c1)-c1ccccc1C3=O,64.5% (inactive)
6,O=c1oc2ccccc2cc1-c1nn(-c2ccccc2)cc1-c1nn[nH]n1,114% (inactive)
7,COc1ccc(-c2cc(C(=O)N3N=C(c4ccc(N)cc4)CC3c3ccc(Cl)cc3)c3ccccc3n2)cc1 (stereo not drawn),3.86% (active)
8,COc1cc(/C=C/c2cn[nH]c2-c2ccc(C)cc2)cc(OC)c1OC,15.5% (inactive)
9,COc1ccc(Nc2ncc(I)c(NCCCNC(=O)C3CCC3)n2)cc1,-40.4% (active)
10,CN1CCOCCN(C)Cc2ccc3ccc(cc3c2)CN(C)CCOCCN(C)Cc2ccc3ccc(cc3c2)C1,75.6% (inactive)
11,S=c1ccnc[nH]1,111% (inactive)
12,c1ccc2cc(Cn3cc(CSc4nc5ccccc5s4)nn3)ccc2c1,103% (inactive)
13,O=C(O)c1cn(C2CC2)c2cc(N3CCN(C(=O)N4CCOCC4)CC3)c(F)cc2c1=O,109% (inactive)
14,O=C(NCCN1CCOCC1)OCc1ccc2c(Cl)cc(Cl)c(O)c2n1,62.1% (inactive)
15,O=C(/C=C/c1ccccc1)c1ccc(-n2cc(CN3CCN(c4cc5c(cc4F)c(=O)c(C(=O)O)cn5C4CC4)CC3)nn2)cc1,91.5% (inactive)
16,Cc1cc(NCCCNc2ccnc3cc(Cl)ccc23)nc(Nc2ccc(C(=O)N3CCCCC3)cc2)n1,18.8% (inactive)
17,CC/C(=C(/c1ccc(O)cc1)c1ccc(OCCN2CCCCC2)cc1)c1ccc(OC)cc1,66.1% (inactive)
18,O=C(Nc1cccnc1Nc1ccccc1)c1cn(Cc2cccc(Oc3ccccc3)c2)nn1,52.6% (inactive)
19,Clc1cccc(C2Cc3cnccc3-c3[nH]c4ccncc4c32)c1 (stereo not drawn),42.2% (inactive)
20,C=C1C(=O)O[C@H]2[C@H]1CC/C(COC(=O)NCc1ccc(Cn3c(=O)sn(-c4ccccc4)c3=O)cc1)=C\CC[C@@]1(C)O[C@@H]21,-15.6% (active)
21,O=C(NCCCCCCNC(=O)OCc1ccc2c(Cl)cc(Cl)c(O)c2n1)OCc1ccc2c(Cl)cc(Cl)c(O)c2n1,-73.6% (active)
22,C/C(Cc1ccc(Cl)cc1)=C(\c1ccc(OCCN2CCCCCC2)cc1)c1ccc(OC(=O)c2ccccc2)cc1,59.1% (inactive)
23,CC(O)CNC(Cc1ccccc1)c1ccc2c(c1)OCO2 (stereo not drawn),98.7% (inactive)
24,OC1(c2ccccc2)c2ccccc2N(c2ccccc2)c2ccc(Cl)cc21 (stereo not drawn),-98.1% (active)
25,O=C(Cc1ccc(/C=C/C(=O)c2ncc[nH]2)cc1)Nc1cc(F)c(F)c(F)c1,3.93% (active)
26,C/C(=N\Nc1ccccc1)c1ccc(NC2=CC(=O)c3ccccc3C2=O)cc1,15.4% (inactive)
27,O=S(=O)(Nc1ccc2ccccc2c1)c1ccc(-c2cnc(C3CC3)o2)cc1,1.73% (active)
28,O=c1c2ccccc2n(C[C@H]2CO2)c2ccccc12,-19.7% (active)
